ClpP mod = qHTS Assay for Activators of ClpP; ATP-dependent Clp protease proteolytic subunit (Bacillus subtilis (strain 168)), P80244; purified B. subtilis ClpP, FRET peptide cleavage, 20 min; Potency, µM (highest dose often 57.5 µM), inactives show at the highest dose activity change, negative = active; 1.9% of 340,000 active; AID 651965, 2013; active means well fitted falling curve with a large enough effect; inconclusive means small, poorly fitted or top-dose-only effect; inactive means no such curve, though single readings can be large or run the other way; further: potency means the concentration at half of the fitted maximal effect; the source files actives as falling curves though it sought activators and does not explain the sign; nearly all actives have a fitted effect of over 65% in size
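Purified B. subtilis ClpP, 10 microg/mL final in Tris/HCl pH8 with KCl, BSA, glycerol and Tween-20, cleaved an Abz/nitrotyrosine-quenched decapeptide. Fluorescence (ex 320, em 430) was read at 0 and 20 min at room temperature. Delta was normalized to 5.8 microM ADEP and DMSO/no-enzyme controls.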
IL-2 act = IL-2 activation | IL-2 activation reporter assay, cell-based qHTS; stimulated with anti-CD3/CD4/CD28 beads; in transgenic mouse T cells | activation, % (series mostly up to about 46 µM) | 0.065% of 360,000 active; in the data active means activation above about 50%; inconclusive means mostly about 30% to 49%; further: 0% is about no effect
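Readout: EGFP and DsRed signals by fluorescent plate cytometry. Unstimulated transgenic mouse T cells received compound 60 min before antibody-bead stimulation, then incubated 18 h at 37 degrees C.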
USP2a block = USP2a (human) protease inhibition. O75604. USP2 core, Ub-CHOP2 coupled fluorogenic reporter, 485/531. Potency, µM (doses to about 38.3 µM), for inactives: top-dose activity change, negative = inhibition, actives largely listed as inhibitors. 0.01% of 330,000 active. AID 463254;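 further: potency means the concentration at half of the fitted maximal effect; plate controls were DMSO wells for no effect and full inhibition by NEM control for full effect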
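Deubiquitinase activity read as fluorescence (485/531 nm) after Ub-CHOP2 cleavage activates the enterokinase reporter on its substrate; USP2 core 10nM, Ub-CHOP2 and substrate 25nM each, 30min compound preincubation then 60min RT; data normalized to NEM, curves fitted.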
PKM2 act = PKM2 (human) enzyme activation; purified PKM2, Kinase-Glo ATP luminescence, activation; response scale: 0% is enzyme alone, no compound; Potency, µM (titrated, usually from 57.5 µM), for inactives: at the top dose activation, usual class: activators; 0.34% of 260,000 active; AID 1631; further: potency means the concentration at half of the fitted maximal effect; on the % scale 0 is the no-effect control and ±100 the full control effect; nearly all actives have a fitted effect of over 55% in size
Target sequence (P14618 whole entry, looked up): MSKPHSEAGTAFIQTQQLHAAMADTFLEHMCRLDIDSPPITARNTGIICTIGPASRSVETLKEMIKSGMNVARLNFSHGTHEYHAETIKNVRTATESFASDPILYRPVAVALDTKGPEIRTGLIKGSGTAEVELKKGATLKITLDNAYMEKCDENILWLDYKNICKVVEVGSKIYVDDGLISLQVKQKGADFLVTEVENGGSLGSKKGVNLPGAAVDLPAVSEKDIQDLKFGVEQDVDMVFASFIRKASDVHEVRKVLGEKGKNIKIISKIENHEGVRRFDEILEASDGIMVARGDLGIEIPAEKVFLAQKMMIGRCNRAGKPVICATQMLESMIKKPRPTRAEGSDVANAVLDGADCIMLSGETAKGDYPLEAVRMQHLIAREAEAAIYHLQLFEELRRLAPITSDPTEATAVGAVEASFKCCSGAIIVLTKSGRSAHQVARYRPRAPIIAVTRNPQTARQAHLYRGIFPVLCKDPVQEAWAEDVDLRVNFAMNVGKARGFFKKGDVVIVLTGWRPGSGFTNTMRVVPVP
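Purified hPK-M2 (>95% pure) converted ADP (0.1 mM final) to ATP with 0.5 mM PEP in 50 mM imidazole pH7.2, KCl, MgCl2, Tween 20, BSA; 1 h at room temperature. ATP detected by Kinase-Glo luminescence.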
Pin1 inhibitor = inhibitors of human Pin1; 0.009% of 390,000 active; Potency, µM (highest dose often 115 µM), for the others: at the highest dose activity, negative = inhibition, hits mostly inhibitors; Q13526; AID 504891; Pin1 FP peptide displacement, HiFluor488, 10 min; active means well fitted inhibition curve with a large enough effect in the polarisation, with a control signal flat, not every such curve was filed as active; inconclusive means small, poorly fitted or top-dose-only effect, or effect the other way, or a change in a side signal; inactive means no such curve, though single readings can be large or run the other way; the % refers to the polarisation; further: potency means the concentration at half of the fitted maximal effect; on the % scale 0 is the no-effect control and ±100 the full control effect
Integrin act MD = integrin-mediated muscular dystrophy alleviation activation; 0.064% of 350,000 active; AID 624291; alpha7betagal myoblasts, beta-gal FDG fluorescence, 48 h; Potency, µM (highest dose often 38.3 µM), for inactives: top-dose activation, actives largely listed as activators;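 further: potency means the concentration at half of the fitted maximal effect; 100% = response of the positive control SU9516; nearly all actives have a fitted effect of over 60% in size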
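Alpha7betagal+/- myoblasts (passage 13) were plated 16-24 hr, then exposed to compounds (1:260 dilution of DMSO stock) for 48 hours at 37C. After MPER lysis, β-galactosidase reporter activity was read as FDG fluorescence (ex 480/em 540) after 30 minutes.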
An asterisk follows results filed as active; u = inconclusive; x = not tested or not shown; [ ] = dose if it differs, or a comment. Only some compounds are listed: those with a hit (about 1.9% of all), similar ones and a draw of the others. Unless noted, the call rests on the fitted dose curve; in most records, active means well fitted curve in the direction sought with a large enough effect; inconclusive means small, poorly fitted or top-dose-only effect, or another doubt; inactive means no such curve, though single readings can be large; an effect the other way counts as inactive or inconclusive.

SMILES | ClpP mod | IL-2 act | USP2a block | PKM2 act | Pin1 inhibitor | Integrin act MD
CCOc1ccc(-c2nnc(-c3snc(-c4ccc(F)cc4)c3N=CN(C)C)o2)cc1 | 28.2µM* | -0.7 | 1.3% | -1.8% | -4.5% | -10.7%
Cc1cc(N2CCOCC2)nc2ccc(NC(=S)NCc3ccc4c(c3)OCO4)cc12 | 3.6% | -2.2 | 1.5% | -0.5% | u | 10µM*
N#Cc1nc(-c2ccco2)oc1NCc1cccnc1 | 26.2% | -0.2 | -6.9% | -7.9% | -7.4% | 14.9%
O=C(Nc1ncn[nH]1)c1cc(S(=O)(=O)Nc2ccc(Cl)cc2)ccc1Cl | -2.0% | 1.7 | -0.6% | 0.3% | 40.9% | 3.7%
COc1ccc(-c2cc(C(F)(F)F)n3nc(C(=O)NCCN4CCOCC4)cc3n2)cc1 | 1.2% | -0.6 | 6.7% | -1.5% | -5.2% | 8.6%
CCCn1cnc2cc(NCc3ccc(OC)cc3OC)ccc21 | u | x | x | x | -1.1% | x
CCN(CC)c1ccc(C2C(C(=O)OCCOC)=C(C)NC3=C2C(=O)CC(C)(C)C3)cc1 (stereo unspecified) | 28.2µM* | 0.7 | 2.0% | u | 0.3% | -23.0%
FC(F)(F)C(F)(F)C(F)(F)c1nc2ccccc2[nH]1 | 1.6% | x | x | x | x | x
CCCCCCCC1=Cc2ccccc2C(C(C(=O)OC)C(=O)OC)N1C(=O)OC (stereo unspecified) | x | x | x | -13.7%[11.5 µM] | x | x
CCCn1cnc2cc(NCc3cccc(OC)c3)ccc21 | 28.2µM* | -2.7 | -0.2% | 0.6% | -17.6% | 2.4%
CCN1CCN(c2cccc(Nc3nn4c(=O)c5ccccc5nc4s3)c2)CC1 | x | x | x | x | 8.0% | x
CCOc1ccc(-n2c(C)nc3cc(C(=O)NCCN4CCOCC4)ccc32)cc1 | -3.9% | -0.4 | 2.9% | -3.4% | 0.7% | 14.8%
CCOc1ccc(-n2c(C)nc3cc(C(=O)NCCCN4CCOCC4)ccc32)cc1 | 31.6µM* | -0.5 | 0.5% | 7.6% | -2.9% | 10.4%
Cn1ncc([N+](=O)[O-])c1C(=O)Nc1ccc2c(c1)OCCO2 | 31.6µM* | 0.5 | 0.8% | -4.0% | -6.2% | 2.9%
CCCCC1C(C#N)=C(C)NC2=C1C(=O)CC(C)(C)C2 (stereo unspecified) | 12.6µM* | 0.6 | -0.9% | 4.8% | -6.7% | 1.1%
CCOC(=O)c1c(NC(=O)COC(=O)CCOc2ccc(OCC)cc2)sc(C(=O)N(C)C)c1C | x | 0.9 | 2.5% | x | 22.9% | -14.5%
O=c1oc2ccccc2cc1-c1nc(-c2ccccc2)no1 | 28.2µM* | -0.8 | 1.0% | -6.6% | 25.0% | 4.0%
N=c1ccn2c(n1)OC1C(O)[C@@H](CO)O[C@H]12 (stereo partly specified) | x | x | x | x | 22.1% | x
Cc1cccc2c1N(Cc1ccccc1OCCC(C)C)C(=O)C2=O | 0.5% | x | x | x | 2.8% | x
CCOC(=O)c1c(-c2ccc(C)o2)csc1NC(=O)CN1CCOCC1 | 0.2% | -1.8 | 0.9% | u | 2.0% | -3.4%
COc1ccc(NC(=O)COC(=O)c2cc(SC)ccc2Cl)c(OC)c1 | -0.3% | -2.2 | 1.7% | -1.0% | 0.7% | 6.3%
COc1cc2c3nnc(-c4ccc(F)cc4)c-3cn(Cc3cccc(C)c3)c2cc1OC | -15.3% | 217.8* | 3.0% | 8.9% | u | 21.9%
O=c1c2ccccc2nc2sc(Nc3ccc4c(c3)CCC4)nn12 | x | x | x | x | 67.7% | x
CC(=O)Nc1cc(-c2ccccc2)ccc1O | 3.8% | 1.0 | -3.8% | -9.5% | 7.0% | 16.1%
CC1=C(C#N)C(c2cn(-c3ccccc3)nc2-c2cccs2)C(C#N)=C(C)N1 | 35.5µM* | -0.1 | -1.0% | 0.1% | 39.1% | 22.2%
Cc1cccc(C)c1Nc1ncnc(N)c1[N+](=O)[O-] | -1.1% | 3.0 | 9.2% | 5.6% | -11.7% | -11.5%
CC(=O)Oc1ccc2oc(C)c(C(=O)N3CCOCC3)c2c1 | 1.3% | -2.1 | -1.5% | -2.2% | -3.5% | 3.5%
Cc1nc(-c2ccc(S(=O)(=O)N3CCN(C4c5ccccc5-c5ccccc54)CC3)s2)cs1 | 28.2µM* | -0.1 | 9.8% | 4.4% | 17.8% | -5.1%
O=S(=O)(c1cnc(Cl)c(Cl)c1)N1CCCc2ccccc21 | -0.5% | -3.8 | -3.9% | -13.9% | -11.6% | -36.6%

Bioassay records from PubChem BioAssay.
